An excerpt weighted towards active compounds, which were near 1.6% of everything screened.
KCNH2 3.1 inh: qHTS for Inhibitors of KCHN2 3.1: Mutant qHTS; U2OS KCNH2 3.1, thallium flux FluxOr; hits give low values; hit rate 0.95% among 340,000; Potassium voltage-gated channel subfamily H member 2, brain isoform KCNH2 3.1 (human); activity change, % (tested at about 1.8 µM);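 active = maximum activity change below -70%; inconclusive = maximum activity change from -70% to -50%; inactive = maximum activity change above -50%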;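 also: thallium influx rate constant from kinetic fluorescence after stimulation buffer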
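Thallium flux read-out: FluxOr dye with Red40 quencher in HBSS/HEPES, 45 min at RT. Rate constants from kinetic reads were normalized to positive and negative DMSO controls. Cells: U2OS virally expressing the 3.1 isoform.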
Glioma ERSR ind: qHTS for Inducers of the Endoplasmic Reticulum Stress Response (ERSR) in Human Glioma: qHTS; U87-MG GRP78 promoter luciferase reporter, 16 h; hit rate 0.02% among 420,000; Potency, µM, most hits filed as activators; active = well fitted activation curve with a large enough effect; inconclusive = small, poorly fitted or top-dose-only effect; inactive = no such curve, though single readings can be large or run the other way; also: series mostly up to about 76 µM; nearly all actives have a fitted effect of over 35% in size
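Stably transfected U87-MG human glioma cells carrying a GRP78-based luminescent sensor were seeded at 1000 cells/well, pin-dosed with compounds and incubated 16 h. Luciferase reagent was then added, and end-point luminescence was read after 10 min at room temperature.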
gsp antagonist: qHTS for Antagonists of gsp, the Etiologic Mutation Responsible for Fibrous Dysplasia/McCune-Albright Syndrome: qHTS; gsp-mutant cells, cAMP HTRF, 30 min; Potency, µM (doses to about 76.9 µM), actives largely listed as inhibitors; hit rate 0.4% among 340,000; AID 624288, 2012; calls by dose curve; cell line not stated here;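 also: intracellular cAMP measured with PDE inhibitor Ro 20-1724 present during compound exposure; nearly all actives have a fitted effect of over 65% in size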
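HTRF cAMP measurement after 30 min RT detection following 30 min, 37C compound treatment alongside […] (added as 300 uM solution) in G418-selected cells seeded at 2000/well and grown 16–24 h.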
hERG WT inh: qHTS for Inhibitors of KCHN2 3.1: Wildtype qHTS. Voltage-gated inwardly rectifying potassium channel KCNH2 (Homo sapiens), Q12809. U2OS, BacMam KCNH2, thallium flux FluxOr; hits give low values. activity change, % at 1.84 µM. hit rate 0.37% among 340,000. AID 720551, 2013;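 active = maximum activity change below -70%; inconclusive = maximum activity change between -70% and -50%; inactive = maximum activity change above -50%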
Target sequence (Q12809 whole entry, looked up): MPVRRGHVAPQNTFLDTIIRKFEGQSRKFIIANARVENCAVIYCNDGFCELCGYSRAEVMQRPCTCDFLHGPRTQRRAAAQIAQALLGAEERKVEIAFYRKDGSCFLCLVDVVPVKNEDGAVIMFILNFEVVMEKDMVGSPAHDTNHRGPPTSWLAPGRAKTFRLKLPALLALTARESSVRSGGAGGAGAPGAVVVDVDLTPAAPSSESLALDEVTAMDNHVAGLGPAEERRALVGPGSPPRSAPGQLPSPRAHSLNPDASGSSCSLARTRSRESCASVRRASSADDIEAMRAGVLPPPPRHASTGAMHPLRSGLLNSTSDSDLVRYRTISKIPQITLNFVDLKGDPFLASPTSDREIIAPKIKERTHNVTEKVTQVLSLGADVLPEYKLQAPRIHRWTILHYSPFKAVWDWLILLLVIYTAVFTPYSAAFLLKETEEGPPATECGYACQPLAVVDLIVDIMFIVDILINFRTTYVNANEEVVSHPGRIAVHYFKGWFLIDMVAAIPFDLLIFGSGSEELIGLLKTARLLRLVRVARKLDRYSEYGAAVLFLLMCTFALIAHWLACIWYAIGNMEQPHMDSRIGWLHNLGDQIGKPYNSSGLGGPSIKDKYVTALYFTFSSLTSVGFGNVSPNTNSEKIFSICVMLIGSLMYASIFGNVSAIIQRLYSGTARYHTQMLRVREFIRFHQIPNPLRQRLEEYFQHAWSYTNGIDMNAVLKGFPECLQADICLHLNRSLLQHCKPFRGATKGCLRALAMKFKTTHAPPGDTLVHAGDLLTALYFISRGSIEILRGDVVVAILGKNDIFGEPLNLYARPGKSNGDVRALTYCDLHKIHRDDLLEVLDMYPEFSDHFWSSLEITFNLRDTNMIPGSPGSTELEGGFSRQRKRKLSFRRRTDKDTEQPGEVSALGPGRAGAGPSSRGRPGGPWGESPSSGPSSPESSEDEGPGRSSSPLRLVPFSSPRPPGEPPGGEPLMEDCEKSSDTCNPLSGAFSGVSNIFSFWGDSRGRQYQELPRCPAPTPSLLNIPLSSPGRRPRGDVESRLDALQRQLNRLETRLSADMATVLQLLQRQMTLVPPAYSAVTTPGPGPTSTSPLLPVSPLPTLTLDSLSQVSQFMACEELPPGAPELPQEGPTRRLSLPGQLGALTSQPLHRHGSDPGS
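U2OS cells transduced with wild-type KCNH2 virus are loaded with FluxOr dye for 45 min, and thallium flux is measured in kinetic reads before and after stimulation buffer. Rate constants are normalized to DMSO controls.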
gsp agonist: qHTS for Agonist of gsp, the Etiologic Mutation Responsible for Fibrous Dysplasia/McCune-Albright Syndrome: qHTS; gsp mutant cells, cAMP HTRF, 30 min; Potency, µM (series often up to 76.9 µM), actives largely listed as activators; hit rate 0.13% among 340,000; active = well fitted activation curve with a large enough effect; inconclusive = small, poorly fitted or top-dose-only effect, or another doubt; inactive = no such curve, though single readings can be large or run the other way; cell line not stated here;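 also: phosphodiesterase inhibitor Ro 20-1724 added with compounds to block cAMP breakdown; nearly all actives have a fitted effect of over 60% in size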
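Cells stably selected in G418 were plated at 2000/well, grown 16-24 hr, then given compounds in DMSO with the PDE inhibitor […] (300 uM solution added) for 30 min at 37C; cAMP was read by HTRF.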
pAkt inh: HTS Assay for Inhibitors of Akt Phophorylation: Primary Screen. activity change, % for hits at 50 µM. AID 651550, 2012. hit rate 0.32% among 360,000. Neuro2A IGF-stimulated pAkt S473 HTRF, 20 min; hits give low values; in the data active = activity change below about -80%; inconclusive = mostly about -51% to -80%
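Neuro2A cells in DMEM with 0.5% FBS, overnight at 37 deg C, given compound at single 50 µM final, then IGF (6 nM final) for 20 min at 37 deg C. Lysed; phospho-Akt Ser473 by HTRF after 24 h, 665/615 ratio.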
Large screens that a line does not name were inactive.

CN(Cc1ccccc1)/[N+]([O-])=N/Oc1ccc([N+](=O)[O-])cc1[N+](=O)[O-]	none (no result: KCNH2 3.1 inh, gsp antagonist, hERG WT inh, gsp agonist, pAkt inh)
COc1cccc(-c2ccc(NC(=O)C3CCCN(CCCn4cccn4)C3)cc2)c1 (stereo not given)	KCNH2 3.1 inh -84
CC(C)C(=O)NCC1CCC2(CCN(Cc3ccc(-c4ccccc4Cl)o3)CC2)O1 (stereo not given)	none (no result: KCNH2 3.1 inh, gsp antagonist, hERG WT inh, gsp agonist, pAkt inh)
COc1ccc(-n2ncc(Cl)c(Cl)c2=O)cc1	none
O=C(Cc1ccccc1)NNc1c2ccccc2nc2ccccc12	none
CC1CN(C)C(C)C/C1=N\Oc1ccc([N+](=O)[O-])cc1 (stereo not given)	KCNH2 3.1 inh -88
c1cc2nncn2nc1N1CCCC1	none
Oc1ccc(/C=N/NC(=S)Nc2cccnc2)c(O)c1	KCNH2 3.1 inh -137, hERG WT inh -176
O=C1C[C@H]2C=CCc3cccc(c32)CN1Cc1cccc(F)c1	none (no result: KCNH2 3.1 inh, gsp antagonist, hERG WT inh, gsp agonist, pAkt inh)
CC(=O)c1ccc(Nc2nc(=O)c3cccnc3s2)cc1	gsp agonist 10µM
CC(C)(C)c1cc(-c2csc(Nc3ccccc3)[n+]2Cc2ccc(C(=O)O)cc2)cc(C(C)(C)C)c1O	Glioma ERSR ind inconclusive, gsp antagonist 32µM
O=C(O)CCCCCCCCCCP(=O)(c1ccccc1)c1ccccc1	none
COc1ccc(C(=S)NCS(=O)(=O)c2ccc(C)cc2)cc1	hERG WT inh -148
CC(=O)Nc1ccc(SCC(=O)NC(=O)c2ccc(S(=O)(=O)N(C)C)cc2)cc1	hERG WT inh -94
Cc1nn(Cc2ccc([N+](=O)[O-])cc2)c(=O)n1-c1ccc(Cl)cc1	KCNH2 3.1 inh -78
CCOC(=O)C1CCCN(S(=O)(=O)c2c(C)c(C)cc(C)c2C)C1 (stereo not given)	gsp antagonist 7.1µM
N#Cc1cccc(Oc2ccc(S(=O)(=O)N3CCCC3)cn2)c1	KCNH2 3.1 inh inconclusive, hERG WT inh -89, gsp agonist inconclusive
O=C(NCc1cccnc1)c1cnn(-c2ncc3c(n2)-c2ccccc2CCC3)c1C1CC1	none (no result: KCNH2 3.1 inh, gsp antagonist, hERG WT inh, gsp agonist, pAkt inh)
Cc1ccc(NC(=O)CSc2nc(=O)n3cc(C)ccc3n2)c(C)c1	gsp agonist inconclusive
COc1ccc(N/C=C\C(=O)c2ccc(C)cc2)cc1OC	KCNH2 3.1 inh -141
CN(C)CC(C)(O)c1ccc2c(c1)CN(Cc1cccn1-c1ncccn1)CCO2 (stereo not given)	none (no result: KCNH2 3.1 inh, gsp antagonist, hERG WT inh, gsp agonist, pAkt inh)
Cc1ccc(OCC(=O)NNc2c3ccccc3nc3ccccc23)cc1	gsp antagonist 28µM
Nc1ccc(/C=C/c2ccnc3ccccc23)c(N)c1	none (no result: KCNH2 3.1 inh, gsp antagonist, hERG WT inh, gsp agonist, pAkt inh)
Cc1nnc(NC(=O)C2CCN(S(=O)(=O)c3cc([N+](=O)[O-])ccc3Cl)CC2)o1	gsp antagonist 35.5µM
COc1ccc2c(c1)OC(C)CN(CC(=O)NCc1cn[nH]c1-c1ccc(F)cc1)C2 (stereo not given)	none (no result: KCNH2 3.1 inh, gsp antagonist, hERG WT inh, gsp agonist, pAkt inh)
CCCCCCCCCC[n+]1cccc2cc(Br)ccc21	none (no result: KCNH2 3.1 inh, gsp antagonist, hERG WT inh, gsp agonist, pAkt inh)
CN1C[C@@H]2C(c3ccccc3)C3(c4ccc(C#N)cc4)CC2(C3)[C@H]1c1ccccc1 (stereo not given in full)	KCNH2 3.1 inh -112 (no result: gsp agonist)
CC(=O)c1cccc(Nc2nc(=O)c3cccnc3s2)c1	gsp agonist inconclusive
CCOc1cccc(CN2CCC(n3cc(C(=O)N4CCCCC4)nn3)CC2)c1O	none (no result: KCNH2 3.1 inh, gsp antagonist, hERG WT inh, gsp agonist, pAkt inh)
CCOC(=O)c1c(C)nc2sc3c(=O)n(-c4ccc(C)cc4)cnc3c2c1-c1ccc(OC)cc1	gsp agonist inconclusive, pAkt inh -110%
COc1cc2nc(CN(CCO)C3CS(=O)(=O)CC3O)nc(N3CCCCC3)c2cc1OC (stereo not given)	none (no result: KCNH2 3.1 inh, gsp antagonist, hERG WT inh, gsp agonist, pAkt inh)
